The text below walks through data of PubChem BioAssay AID493200 (National Center for Advancing Translational Sciences (NCATS), 2011).

Records with an inconclusive call do not appear. Values without a mark were called inactive. The source made the active and inactive calls. The call rests on the fitted dose curve; in most records, active means well fitted activation curve with a large enough effect; inconclusive means small, poorly fitted or top-dose-only effect; inactive means no such curve, though single readings can be large or run the other way.
Potency means the concentration at half of the fitted maximal effect.

This test can be described thus: qHTS Assay for Rab9 Promoter Activators: Initial hit validation from the primary screen. On activation: % of control where 0% means no effect. The conditions noted are these: Huh7 Rab9 promoter luciferase reporter, 24 h; series mostly up to 46.1 µM; activation: at the top concentration. The essentials: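 Huh7 cells stably carrying a Rab9 promoter–luciferase construct, plated in reduced-serum medium with 10% FBS, rested 2 h, then exposed to compounds in DMSO for 24 h at 37C. Luminescence read 10 min after adding Amplite luciferase reagent.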
A general note: In qHTS, concentration-response curves come from the screen itself.
As to `O=C(NC1CCCC1)C(c1ccc(F)cc1)N(C(=O)c1csnn1)c1ccccc1` (centres undefined), the “activation” value was 5.07%.
Take `S=C1NCN(CCc2ccccc2)CN1Cc1ccccc1`: the “activation” value is -5.55%.
As to `O=C(NNC(=O)C1COc2ccccc2O1)c1ccccc1O` (centres undefined), the “activation” value was -4.84%.
The same measure, in the same setting: in the case of `Cc1ccc(C(=O)NC2CCN(CC(=O)Nc3c(C)cc(C)cc3C)CC2)cc1` it was -10.8%; in that of `O=C(CN1C(=O)COc2ccc(Cl)cc21)NCC1CCCO1` (centres undefined), -7.34%; in that of `Cc1ccccc1NC(=O)Cc1nc(COC(=O)CC(C)c2ccccc2)cs1` (centres undefined), -3%.
Take `CC(=O)c1cccc(NC(=O)N2CCOCC2)c1`: the “activation” value was 2.76%.
For the compound `N#C/C(=N\Nc1ccc(Cl)cc1)C(=N)N1CCCCC1`, the Potency is 223 nM (active).
With `COc1ccc(C(c2nnnn2CCc2ccccc2)N2CCN(C3CCCC3)CC2)cc1` (centres undefined), the “activation” value was -10.4%.
`Cc1ccc(S(=O)(=O)/N=C2\C=C(Nc3cccc(C(=O)O)c3)C(=O)c3ccccc32)cc1`: the “activation” value is -45.7%.
Take `COc1ccc(NC(=O)CCCN2C(=O)C(c3ccccc3)Oc3cccnc32)cc1OC` (centres undefined): the “activation” value is -5.24%.
In the case of `Cc1ccc2c(c1)sc1nc(=O)n(-c3ccccc3)c(=O)n12`, the Potency is 499 nM (active).
Consider `O=C(CSc1nnc(-c2ccc([N+](=O)[O-])cc2)o1)Nc1ccccn1`, for which the Potency was 560 nM (active).
As for `CCC(=O)Nc1cc(-c2cc3ccccc3oc2=O)ccc1OC`, the Potency was 791 nM (active).
On to `C=CCc1ccc(OCCOCCNCCOC)c(OC)c1`, for which the “activation” value is -10.5%.
Turning to `COc1ccccc1C(=O)Nc1nnc(SCC(=O)NC2CCCC2)s1`, the Potency is 888 nM (active).
For `CCCOP(=O)(c1ccc(N(C)C)cc1)C(O)c1cccnc1` (centres undefined), the “activation” value was -2.9%.
For the compound `CCOC(=O)c1ccc(-c2nnc(-c3ccc(Cl)cc3Cl)o2)cc1`, the Potency is 705 nM (active).
Turning to `O=C(CSc1nnc(Cc2cc(=O)[nH]c(=O)[nH]2)n1-c1ccc(Cl)cc1)NC1CCCC1`, the “activation” value was -2.05%.
For the compound `CCOc1ccc(CNC(=O)C2CCCN(S(C)(=O)=O)C2)cc1OC` (centres undefined), the “activation” value was 6.63%.
Still for that read-out and setting: in the case of `CCOC(=O)c1ccccc1NC(=O)CSc1nnc(Cc2cccn2C)n1-c1ccc(F)cc1` it was -11.2%.
With `Cc1ccc(C(=O)NCc2ccc3c(c2)OCO3)cc1C`, the Potency is 25000 nM (active).
For `COC(=O)c1cn(NC(=O)C2CCCCC2)c(=O)c2ccccc12`, the “activation” value is -5.53%.
Still for that read-out and setting: in the case of `CCc1cc2c(N=Nc3c(O)[nH]c4ccccc34)ncnc2s1` it was 9.06%; in that of `CC(Sc1ncnc2c1cnn2-c1ccccc1)C(=O)Nc1ccc(N2CCOCC2)cc1` (centres undefined), 8.63%; in that of `CN(C)/C=N/c1c(C#N)cnn1-c1nc2ccccc2s1`, 15.4%.
Still for that read-out and setting: in the case of `CCOc1cc(C2C(C#N)=C(N)Oc3n[nH]c(C)c32)ccc1OCCN1CCOCC1` (centres undefined) it was 0.655%.
Regarding `Cc1ccc(C#N)c(SCC(=O)Nc2nccs2)n1`, the Potency is 791 nM (active).
Regarding `Cc1nc(SCC(=O)NC(=O)NC(C)(C)C)nc(C)c1C`, the “activation” value is -2.54%.
As for `COc1ccc(/C=C\C(=O)c2c(O)ccc3c(C)cc(=O)oc23)cc1OC`, the “activation” value is -38.2%.
With `O=C(CCS(=O)(=O)c1ccccc1)Nc1ccc(-c2nc3ccccc3s2)cc1`, the Potency was 223 nM (active).
For `CC(C)C(NC(=O)c1ccc([N+](=O)[O-])cc1Cl)C(=O)N1CCCC1` (centres undefined), the “activation” value was -2.39%.
With `O=C(NCCSCc1c(F)cccc1Cl)c1ccc(CN2CCOCC2)cc1`, the “activation” value is -18.6%.
Take `COc1ccc(-c2csc(N(CCCN(C)C)C(=O)c3ccccc3C)n2)cc1`: the “activation” value is -38%.
